p53ts 39C kill: p53ts cell cytotoxicity, nonpermissive temperature. H1299-p53A138V viability at 39C, ATP luminescence, 24 h. Potency, µM (titrated, usually from 46.1 µM), inactives show top-dose activity change, negative = cell killing, usual class: cytotoxic. 130,000 compounds, 1.5% hits. AID 902; also: nearly all actives have a fitted effect of over 55% in size
p53ts 32C kill: kills p53ts cells at the permissive temperature. H1299-p53A138V at 32C, ATP luminescence viability, 24 h. 130,000 compounds, 0.93% hits. Potency, µM (highest dose often 46.1 µM), inactives show at the highest dose activity change, negative = cytotoxicity, usual class: cytotoxic. AID 924;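 also: 0% = DMSO and -100% = full killing by reference compound; nearly all actives have a fitted effect of over 55% in size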
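Cells: H1299 p53ts (A138V), 600/well, pre-incubated 16–30 h at 37C. Cpd up to 46 uM, 24 h, 32C. Readout: ATPlite luminescence, 20 min RT. Normalization: DMSO vs tamoxifen 100 uM. AC50 by Hill equation.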
HPGD inh: inhibitors of human 15-hydroxyprostaglandin dehydrogenase (HPGD); P15428; purified HPGD, NADH fluorescence kinetic, PGE2 substrate; Potency, µM, inactives show at the top dose activity change, negative = inhibition, most hits filed as inhibitors; 150,000 compounds, 4.3% hits; active = well fitted inhibition curve with a large enough effect, not every such curve was filed as active; inconclusive = small, poorly fitted or top-dose-only effect, or another doubt; inactive = no such curve, though single readings can be large or run the other way
Target sequence (P15428 whole entry, looked up): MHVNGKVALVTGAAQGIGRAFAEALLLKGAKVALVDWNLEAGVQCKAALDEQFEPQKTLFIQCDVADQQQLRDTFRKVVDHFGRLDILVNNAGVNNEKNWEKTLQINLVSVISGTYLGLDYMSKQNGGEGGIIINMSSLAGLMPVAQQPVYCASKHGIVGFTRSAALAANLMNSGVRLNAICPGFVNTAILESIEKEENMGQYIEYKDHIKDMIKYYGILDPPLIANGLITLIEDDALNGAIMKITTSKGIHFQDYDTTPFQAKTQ
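NADH formation kinetics: reaction with 30 uM PGE2 and 1 mM NAD+ (final), 20 nM enzyme, Tris-HCl pH 8 with Tween 20, after 15 min compound preincubation at room temperature. Fluorescence change, last versus first of five reads.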
12-hLO inh: inhibitors of human 12-lipoxygenase (ALOX12); Potency, µM (doses to about 57.1 µM), for inactives: top-dose activity change, negative = inhibition, hits mostly inhibitors; 150,000 compounds, 0.12% hits; purified 12-hLO, xylenol orange hydroperoxide absorbance; P18054; also: nearly all actives have a fitted effect of over 55% in size
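Hydroperoxide output read as Fe(III)-xylenol orange absorbance, 573-to-405 nm ratio, after 30 min reaction with 40 uM arachidonic acid. Enzyme: 150 nM purified human 12hLO, 15 min compound preincubation; 25 mM Hepes pH 7.0, room temperature.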
Starred values were filed as active, the others as inactive; ? = inconclusive; . = not tested or not shown; [ ] = dose if it differs, or a comment. Compounds with a hit are over-represented: about 4.4% of the library has one in this group of screens. Unless noted, calls follow the shape of the dose curve; as a rule, active = well fitted curve in the direction sought with a large enough effect; inconclusive = small, poorly fitted or top-dose-only effect, or another doubt; inactive = no such curve, though single readings can be large; an effect the other way counts as inactive or inconclusive. Unless noted, % is scaled to controls: 0 for no effect and ±100 for the full control effect; potency is read from the fitted curve at half-maximal effect.

SMILES	p53ts 39C kill	p53ts 32C kill	HPGD inh	12-hLO inh
O=C(CSc1ncccc1-c1nc2ccccc2[nH]1)NCc1ccco1	-15%	-11%	?	-11%
COc1ccc(CCNC(=O)CSc2nc(-c3ccc(F)cc3)cc(C(F)(F)F)n2)cc1OC	14%	3%	.	.
CCCSCCCNC(=O)CN1C(=O)CCn2nc(-c3cn(C)c4ccccc34)cc21	-5%	-1%	.	.
CCc1ccccc1S(=O)(=O)Cc1ccc(C(=O)NCCc2ccc(C)cc2)o1	-9%	-1%	.	.
COc1ccc(OC)c(C2CC(=O)N3CN(c4ccccc4)CSC3=C2C#N)c1 (stereo unspecified)	-15%	-6%	7.1µM*	?
CCCCN1C(=O)C2(NNc3ccccc3O2)c2ccccc21 (stereo unspecified)	.	.	32µM*	?
CCCN1C(=O)c2ccccc2CC1(C)C(=O)NC1CCCCC1 (stereo unspecified)	-19%	-2%	.	.
O=C(/C=C/c1cn(CC(O)CN2CCCCCC2)c2ccccc12)c1ccccc1 (stereo unspecified)	?	-13%	.	.
O=C1OC(c2ccccc2)=C/C1=C/c1cccs1	.	.	-5%	-1%
CCCC(=O)Nc1nnc(SCc2cc(=O)n3ccccc3n2)s1	-6%	-6%	.	.
Cc1[nH]n(-c2ccccc2)c(=S)c1C=Nc1cccc([N+](=O)[O-])c1	.	.	8.9µM*	32µM*
Cc1ccc(N2CC(NC(=O)c3ccccc3Br)CC2=O)cc1 (stereo unspecified)	15%	-10%	.	.
COc1ccc(N2CSC3=C(C#N)C(c4cccc(OC)c4OC)CC(=O)N3C2)cc1 (stereo unspecified)	-6%	-2%	8.9µM*	-26%
COc1cc(Cl)c(NC(=O)c2cc3ccccn3n2)c(OC)c1	-2%	-9%	.	.
NC(=O)c1ccc(-c2ncc(-c3ccccc3)o2)cc1	20µM*	?	?	3%
Cc1ccc(-c2nnc(-c3ccc4ccccc4c3)o2)cc1	-15%[9.22 µM]	-3%[9.22 µM]	?	-4%[11.4 µM]
O=C(CCCN1C(=O)/C(=C/c2ccccc2Cl)SC1=S)Nc1ccccn1	11%	.	16µM*	0%
CCOc1ccccc1NC(=O)Cn1c(=O)n(CCC(=O)NCc2ccc3c(c2)OCO3)c(=O)c2ccccc21	?	7%	.	.
c1c2c(cc3sc(N4CCCCC4)nc13)OCO2	10µM*	6.3µM*	22µM*	-5%
CCOc1ccc(NC(=O)Cn2c(=O)oc3cc(S(=O)(=O)N4CCC(C)CC4)ccc32)cc1	-7%	0%	.	.
COc1ccccc1-c1cc(NCc2cccc(C)c2)ncn1	-25%	-5%	.	.
N#Cc1cc2c(nc1SCC1COc3ccccc3O1)CCC2 (stereo unspecified)	6%	1%	25µM*	-4%
Cc1nc2cccnc2n1C1CCN(S(C)(=O)=O)CC1	-3%	5%	.	.
O=C(c1cnn(-c2ccccc2)c1)c1ccccc1O	-7%	.	13µM*	1%
Cc1ccc(-c2nnc(CSc3nc4cc5c(cc4cc3C)OCO5)o2)cc1	1%	-4%	18µM*	-13%
SMILES	p53ts 39C kill	p53ts 32C kill	HPGD inh	12-hLO inh
C/C(N=NC(=[SH+])SCc1ccccc1)=C1\C=CC=CN1.[Cl][Cu]	.	.	3.5µM*	.
CCOC(=O)c1cc(-c2ccccc2)n(CC(=O)O)c1C	-3%	7%	25µM*	4%
COc1cccc(C(=O)CN2C(=O)C(C)(C)Oc3ccc(C(=O)N4CCCCCC4)cc32)c1	?	-2%	2.2µM*	-6%
COc1ccc(C)cc1NC(=O)C1CC(=O)N(Cc2ccco2)C1 (stereo unspecified)	-4%	0%	-10%	-5%
COc1cccc(-c2nc(SCc3ccc(C)cc3)n3[nH]c(=O)cc3n2)c1	13µM*	-1%	.	.
CCOC(=O)C1CCCN(c2cc(NCCCO)c([N+](=O)[O-])c3nonc23)C1 (stereo unspecified)	.	.	13µM*	-3%
Cc1cc(C)cc(NC(=O)c2cc(Cl)sc2Cl)c1	.	.	32µM*	-3%
CC(=O)c1c(C)[nH]c(C(=O)Nc2ccc(C)cn2)c1C	5µM*	2.5µM*	-12%	1%
Cc1nc(NC(=O)c2ccccc2[N+](=O)[O-])sc1C(=O)N(C)C	.	.	22µM*	0%
CCOC(=O)c1cnn2c(C(F)(F)F)cc(-c3ccccc3)nc12	-1%	10%	?	-5%
CCOC(=O)c1ccccc1NC(=O)c1ccc2c(Cl)c3c(nc2c1)CCC3	?	-27%	.	.
CC1CCCCN1C(=O)CSc1ccc(-c2ccc(F)cc2)nn1 (stereo unspecified)	-23%	-12%	22µM*	0%
O=C(NCc1cccs1)c1nn(-c2ccccc2F)nc1CO	-6%	-6%	.	.
Cc1ccccc1NC(=O)CN(C)S(=O)(=O)c1cccc2nsnc12	20%	8%	.	.
CN(N=O)c1ccc(/C=C\c2ccnc3ccccc23)cc1	-2%[9.22 µM]	-5%[9.22 µM]	?	-3%[11.4 µM]
CN(C)c1nc(SCCOC(=O)COc2ccc(Cl)cc2Cl)nc(N(C)C)n1	0%	6%	16µM*	-9%
NC(=O)c1cc[n+](CC2=C(C(=O)O)N3C(=O)C(NC(=O)C(c4ccccc4)S(=O)(=O)[O-])C3SC2)cc1 (stereo unspecified)	2%	2%	32µM*	3%
CC(=O)c1c(C)[nH]c(C(=O)Nc2cc(C)cc(C)c2)c1C	.	.	2%	1%
CCn1c(/C=C/c2ccccc2)nc2ccccc21	.	.	?	7%
COc1ccc(-c2csc(C)n2)cc1OC	.	.	0%	-1%
Nc1nnc(SCCCC(=O)c2ccc(F)cc2)s1	.	.	-30%	0%
O=C(NNC1=NCCCCC1)c1ccccc1	.	.	14µM*	0%
Cc1ccc(-n2nc3c(N4CCC(C(=O)NCCc5ccccc5)CC4)nnc(C)c3c2C)cc1	-12%	-19%	.	.
CC1(C)CC1C(=O)Nc1ccc([N+](=O)[O-])cc1Br (stereo unspecified)	.	.	.	-1%
S=P(c1ccc(N2CCOCC2)cc1N1CCOCC1)(N1CCOCC1)N1CCOCC1	-10%	-3%	25µM*	-8%
SMILES	p53ts 39C kill	p53ts 32C kill	HPGD inh	12-hLO inh
O=C(NC1CC(=O)N(c2ccccc2)C1)C1CCCCC1 (stereo unspecified)	13%	-2%	.	.
Cc1ccc(C(C)C)c(OCc2ccc(-c3nnco3)cc2)c1	-8%	5%	10µM*	-14%
CC(C)CC1C(C#N)=C(N)SC(N)=C1C#N	2%	-5%	32µM*	-24%
COc1cccc(NC(=O)C2CCN(c3nnc(C)c4c(C)n(-c5ccccc5)nc34)CC2)c1	4%	9%	.	.
CC1CCN(S(=O)(=O)c2ccc(C(=O)NCc3ccc4c(c3)OCO4)cc2)CC1	.	.	-7%	0%
NC(=O)C1=CN([C@@H]2O[C@@H](COP(=O)(O)OP(=O)(O)OC[C@@H]3O[C@H](n4cnc5c(N)ncnc54)[C@@H](OP(=O)(O)O)[C@@H]3O)[C@H](O)[C@@H]2O)C=CC1	33%	34%	.	?
Cc1ccc(CN2CCc3nc(N4CCN(c5ccccc5F)CC4)ncc3C2)s1	-19%	-13%	.	.
COc1ccc(C(=O)N2C(=S)NC(=O)/C2=C\c2ccc(C)cc2)cc1	.	.	28µM*	-4%
COCCNC(=O)/C=C/c1c(Cl)cccc1Cl	.	.	13µM*	-4%
CCC(CC)c1nn2c(=O)cc(COc3ccc(NC(=O)c4cccc(C)c4)cc3)nc2s1	-13%	2%	.	.

Bioassay records from PubChem BioAssay.
